Assay results as given in paper PMC7826789 (International Journal of Molecular Sciences, 2021).

These molecules were tested on TLK1. Settings: Compound Concentration (nM):1000.
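Note: KINOMEscan scanMAX binding as percent activity remaining versus control; lower means stronger binding.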

SMILES	Percent Control [%]
Nc1ncnc2occ(-c3ccc(NC(=O)Nc4cc(C(F)(F)F)ccc4F)cc3)c12 [GW770249X]	100
CC(C)COC(=O)c1ccc2c(c1)/C(=C/Nc1ccc(S(N)(=O)=O)cc1)C(=O)N2 [GW416981X]	100
Cl.O=C(Nc1ccc(Oc2ccc3[nH]c(NC(=O)c4ccccc4)nc3c2)cc1)Nc1cc(C(F)(F)F)ccc1F [GW709042A]	100
CCc1ccc(Oc2nccc(-c3c(-c4ccc(F)cc4)ncn3C3CCNCC3)n2)cc1 [SB-242719]	91
COc1cc(C)c(N(C)C(=O)CN(C)C)cc1Nc1nc(Nc2cccc(F)c2C(N)=O)c2cc[nH]c2n1 [GSK2219385]	85
NS(=O)(=O)c1ccc(Nc2ncc(-c3ccccc3)o2)cc1 [GW572399X]	63
CCS(=O)(=O)c1ccc(OC)c(Nc2ncc(-c3cccc(OC)c3)o2)c1 [GW580509X]	100
C[C@@H](Oc1cc(-n2cnc3ccc(OC4CCN(C)CC4)cc32)sc1C(N)=O)c1ccccc1Cl [GSK579289A]	81
COc1cc2ncn(-c3cc(O[C@H](C)c4ccccc4Cl)c(C(N)=O)s3)c2cc1OC [GSK237701A]	96
O=C1Nc2ccc(C(=O)c3ccco3)cc2C1=Cc1cc(Cl)c(O)c(Cl)c1 [GW406108X]	94
Cc1cc(O)cc(C)c1/C=C/c1cncc(C(N)=O)c1 [GW435821X]	100
COc1cc(/C=N/Nc2ncnc3[nH]ncc23)ccc1O [GW578748X]	86
COc1cc(C=NNc2ncnc3c2cnn3-c2ccccc2)ccc1O [GW513184X]	100
NS(=O)(=O)c1ccc(N/N=C2\C(=O)Nc3ccc(C(=O)NCCc4c[nH]cn4)cc32)cc1 [GW300660X]	100
Cl.O=C(Nc1ccc(Oc2ccc3[nH]c(NC(=O)c4ccco4)nc3c2)cc1)Nc1cc(C(F)(F)F)ccc1F [GW683134A]	100
CN(C)CCNC(=O)Nc1ccc(N(C)c2ccnc(Nc3ccc(CS(C)(=O)=O)cc3)n2)cc1.Cl [GW830900A]	89
CCn1c(-c2nonc2N)nc2c(C#CC(C)(C)O)nc(OCCNC)cc21.Cl [GSK949675]	100
NS(=O)(=O)c1ccc(N/N=C2\C(=O)Nc3ccc(C(=O)NCc4ccncc4)cc32)cc1 [GW300657X]	71
Cl.O=S1CCN(Cc2ccc(-c3ccc4ncnc(Nc5ccc(OCc6ccccc6)c(F)c5)c4c3)o2)CC1 [GW576924A]	100
Cl.O=C(O[C@H]1CN[C@H](C#Cc2cc3ncnc(Nc4ccc5c(cnn5Cc5ccccc5)c4)c3s2)C1)N1CCOCC1 [GSK200398A]	80

What follows are molecules tested on TLK2. Settings: Compound Concentration (nM):1000.

SMILES	Percent Control [%]
CN1CCN(C(=O)c2ccc(NC(=O)Nc3ccc(N(C)c4ccnc(Nc5ccc(CS(C)(=O)=O)cc5)n4)cc3)cc2)CC1.Cl [GW830263A]	100
COc1cc2ncnc(Nc3ccc4c(cnn4Cc4ccccc4)c3)c2cc1OC.Cl [GW282449A]	100
CC1=C(C(=O)Nc2ccc3[nH]ncc3c2)C(c2ccc3ccccc3c2)CC(=O)N1 (stereo not drawn) [GSK270822A]	100
O=C(Nc1n[nH]c2nc(-c3ccc(O)cc3)c(Br)cc12)C1CC1 [SB-725317]	100
CCS(=O)(=O)c1ccc(OC)c(Nc2ncc(-c3cccc(F)c3)o2)c1 [GW621970X]	86
COc1ccc2cc(-c3c(-c4ccncc4)nc(-c4ccc(S(C)(=O)=O)cc4C)n3C)ccc2c1 [SB-633825]	100
COc1ccccc1-c1cc(/C=C2\C(=O)Nc3ncc(Br)cc32)cc(Br)c1O [GW442130X]	100
CN(C)c1cc2c(Nc3ccc4c(cnn4Cc4ccccc4)c3)ncnc2cn1 [GW282974X]	80
COc1ccc2[nH]c3c4[nH]c5ccc(OC)cc5c4c4c(c3c2c1)C(=O)NC4=O [GW296115X]	95
COc1cccc(-n2ncc3c(N/N=C/c4ccncc4)ncnc32)c1 [GW784752X]	93
CC1=C(C(=O)Nc2ccc3[nH]ncc3c2)C(c2ccc(Cl)c(Cl)c2)CC(=O)N1 (stereo not drawn) [GSK299115A]	90
COc1ccc(COc2ccc(Cc3cnc(N)nc3N)cc2OC)cc1 [GW632580X]	100
NS(=O)(=O)c1ccc(N/N=C2\C(=O)Nc3ccc(Cl)cc32)cc1 [GW280670X]	100
COc1cccc(-c2c[nH]c3c(N/N=C/c4ccncc4)ncnc23)c1 [GW814408X]	100
COC(=O)Nc1nc2ccc(Oc3ccc(NC(=O)Nc4cc(C(F)(F)F)ccc4F)cc3)cc2s1.Cl [GW693917A]	100
COc1ccc2c(-c3ccnc(Nc4cccc(OC(F)(F)F)c4)n3)cnn2n1 [GW810372X]	84
NS(=O)(=O)c1ccc(N/N=C2\C(=O)Nc3ccc(-c4cnco4)cc32)cc1 [GW276655]	66
Cl.c1ccc(Cc2nc3ccc(Nc4ncnc5ccccc45)cc3[nH]2)cc1 [GR269666A]	100
C/C(Nc1ccc(S(N)(=O)=O)cc1)=C1/C(=O)Nc2ccccc21 [GW335962X]	65
COc1cc(N2CCN(C(C)C)CC2)ccc1Nc1nc(Nc2ccc(F)cc2C(=O)NC[C@@H](O)CO)c2cc[nH]c2n1 [GSK1392956A]	92

SMILES	Percent Control [%]
Nc1ncnc2occ(-c3ccc(NC(=O)Nc4cc(C(F)(F)F)ccc4F)cc3)c12 [GW770249X]	100
CC(C)COC(=O)c1ccc2c(c1)/C(=C/Nc1ccc(S(N)(=O)=O)cc1)C(=O)N2 [GW416981X]	95
Cl.O=C(Nc1ccc(Oc2ccc3[nH]c(NC(=O)c4ccccc4)nc3c2)cc1)Nc1cc(C(F)(F)F)ccc1F [GW709042A]	86
CCc1ccc(Oc2nccc(-c3c(-c4ccc(F)cc4)ncn3C3CCNCC3)n2)cc1 [SB-242719]	100
COc1cc(C)c(N(C)C(=O)CN(C)C)cc1Nc1nc(Nc2cccc(F)c2C(N)=O)c2cc[nH]c2n1 [GSK2219385]	100
NS(=O)(=O)c1ccc(Nc2ncc(-c3ccccc3)o2)cc1 [GW572399X]	47
CCS(=O)(=O)c1ccc(OC)c(Nc2ncc(-c3cccc(OC)c3)o2)c1 [GW580509X]	99
C[C@@H](Oc1cc(-n2cnc3ccc(OC4CCN(C)CC4)cc32)sc1C(N)=O)c1ccccc1Cl [GSK579289A]	77
COc1cc2ncn(-c3cc(O[C@H](C)c4ccccc4Cl)c(C(N)=O)s3)c2cc1OC [GSK237701A]	98
O=C1Nc2ccc(C(=O)c3ccco3)cc2C1=Cc1cc(Cl)c(O)c(Cl)c1 [GW406108X]	97
Cc1cc(O)cc(C)c1/C=C/c1cncc(C(N)=O)c1 [GW435821X]	100
COc1cc(/C=N/Nc2ncnc3[nH]ncc23)ccc1O [GW578748X]	76
COc1cc(C=NNc2ncnc3c2cnn3-c2ccccc2)ccc1O [GW513184X]	100
NS(=O)(=O)c1ccc(N/N=C2\C(=O)Nc3ccc(C(=O)NCCc4c[nH]cn4)cc32)cc1 [GW300660X]	100
Cl.O=C(Nc1ccc(Oc2ccc3[nH]c(NC(=O)c4ccco4)nc3c2)cc1)Nc1cc(C(F)(F)F)ccc1F [GW683134A]	77
CN(C)CCNC(=O)Nc1ccc(N(C)c2ccnc(Nc3ccc(CS(C)(=O)=O)cc3)n2)cc1.Cl [GW830900A]	100
CCn1c(-c2nonc2N)nc2c(C#CC(C)(C)O)nc(OCCNC)cc21.Cl [GSK949675]	100
NS(=O)(=O)c1ccc(N/N=C2\C(=O)Nc3ccc(C(=O)NCc4ccncc4)cc32)cc1 [GW300657X]	75
Cl.O=S1CCN(Cc2ccc(-c3ccc4ncnc(Nc5ccc(OCc6ccccc6)c(F)c5)c4c3)o2)CC1 [GW576924A]	100
Cl.O=C(O[C@H]1CN[C@H](C#Cc2cc3ncnc(Nc4ccc5c(cnn5Cc5ccccc5)c4)c3s2)C1)N1CCOCC1 [GSK200398A]	72
